# According to the supplement of paper PMC10981050:
# Several values for one entry are separate records, joined by “and”; a condition that tells them apart may be missing. Equal entries are not always repeated. Structures can show the parent of a compound that is named as a salt.
# How the values were obtained:
# Test in all cases: cell viability relative to vehicle control; higher = less cytotoxic
# Conditions in all cases: 10 µM
# [1] = tested on: K562
# How it was run: (§1)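 CRISPR-edited SRSF2 P95 mutant and isogenic wild-type clones of four leukaemia lines were screened against Selleck bioactive, kinase and epigenetic probe libraries, with identity-inconsistent compounds removed. Compounds were acoustically dispensed into 384-well plates at a single 10 µM dose, with 2000 cells in 50 µL medium per well. After 48 h, supernatant was removed and CellTiter-Glo luminescence was read. Viability was expressed as percent of the on-plate DMSO vehicle control, analysed in Genedata Screener.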
# [2] = tested on: MARIMO
# How it was run: as §1
# [3] = tested on: MOLM14
# How it was run: as §1
# [4] = tested on: OCI-AML2
# How it was run: as §1
SMILES,cell viability ([1]; SRSF2 genotype: SRSF2 P95H/wt),cell viability ([1]; SRSF2 genotype: SRSF2 wt/wt) [%],cell viability ([2]; SRSF2 genotype: SRSF2 P95H/wt) [%],cell viability ([2]; SRSF2 genotype: SRSF2 wt/wt) [%],cell viability ([3]; SRSF2 genotype: SRSF2 P95H/wt) [%],cell viability ([3]; SRSF2 genotype: SRSF2 wt/wt) [%],cell viability ([4]; SRSF2 genotype: P95H/wt) [%],cell viability ([4]; SRSF2 genotype: wt/wt) [%]
CC(C)n1c(=O)n(C)c2cnc3cc(F)c(-c4ccc(OCCCN5CCCCC5)nc4)cc3c21,71.3% and 72.9%,75.9,60,61,30.9,32,32.7,37
O=C1O[C@H]([C@@H](O)CO)C(O)=C1O [Vitamin C (Ascorbic acid)],89.8% and 88.3%,85.8,100,92.8,90.8,95.1,91,93
COc1cc2ncnc(Sc3nnc(C)s3)c2cc1OC,52.4% and 59.1%,73.6,42,42.1,5.68,3.57,3.76,16.7
COCCCOc1cc(C[C@@H](C[C@H](N)[C@@H](O)C[C@H](C(=O)NCC(C)(C)C(N)=O)C(C)C)C(C)C)ccc1OC [Aliskiren Hemifumarate],104% and 99.9%,95.5,92.3,101,91.8,98.7,92.5,106
CC(C)c1ccc(NC(=O)Cn2cnc3c2c(=O)n(C)c(=O)n3C)cc1,88.2% and 87.9%,94.4,91,96.1,95.1,96.2,87.5,91
CCC(=O)O[C@]1(C(=O)CCl)[C@@H](C)C[C@H]2[C@@H]3C[C@H](F)C4=CC(=O)C=C[C@]4(C)[C@@]3(F)[C@@H](O)C[C@@]21C [Halobetasol Propionate],92.5% and 97.2%,89,101,98.1,76.3,85.8,99.3,105
OC[C@@H](O)[C@@H](O[C@@H]1O[C@H](CO)[C@H](O)[C@H](O)[C@H]1O)[C@H](O)[C@@H](O)CO [Lactitol],101% and 92.3%,98.9,94.4,100,99.8,101,91,95.1
Oc1c(Cl)cc(Cl)c2cccnc12 [Chloroxine],62.1% and 63.6%,66.6,21.6,14.7,55.5,63.2,1.78,3.9
COc1ccc(-c2nc(-c3cc(C(F)(F)F)cc(C(F)(F)F)c3)n(Cc3ccc(C(N)=O)cc3)c2-c2ccc(OC)cc2)cc1 [Apoptozole],80.8% and 87.7%,80.8,89.9,88.9,88.5,90.3,69.4,84.9
CCCNC(=O)c1cn2ncnc(Nc3cc(C(=O)NC4CC4)ccc3C)c2c1C,90.9% and 95.7%,93.3,99.5,101,91.8,95.8,91.3,95.9
O=c1cc(-c2ccc(O)cc2)oc2c([C@@H]3OC[C@H](O)[C@H](O)[C@H]3O)c(O)c([C@@H]3O[C@H](CO)[C@@H](O)[C@H](O)[C@H]3O)c(O)c12 [Schaftoside],113% and 106%,113,108,107,112,105,106,105
O=C(O)C=C(CC(=O)O)C(=O)O [cis-Aconitic acid],109% and 108%,101,102,113,102,103,97.9,106
O=C(O)CCc1ccc(O)cc1O [Hydroumbellic acid],96% and 92.8%,90.8,95.6,104,100,100,93.3,106
NC(=S)N/N=C/c1ncccc1N [Triapine],75.8% and 77.5%,76.5,20.1,15.3,6.66,1.54,13.1,15.1
CO[C@@H](C)Cn1c(=O)n(C)c2cnc3ccc(-c4cncc(C(C)(C)O)c4)cc3c21,34.4% and 40.7%,35,38.5,35.8,18.6,19.2,5.3,13.6
O[C@H]1[C@H]2c3cc4c(cc3CN3CCC(=C[C@@H]1O)[C@H]23)OCO4 [Lycorine hydrochloride],18.7% and 26.8%,28.4,22.9,21,20.3,7.64,0.76,2.07
C=C1CC[C@@H]2[C@](C)(CO)[C@H](O)CC[C@@]2(C)[C@@H]1C/C=C1/C(=O)OC[C@H]1O [Andrographolide],64.7% and 47.9%,59.5,20.5,19.6,11.1,6.73,23.4,22.4
Nc1ncnc2c1ncn2[C@@H]1O[C@H](CO)[C@@H](O)[C@@H]1O [Vidarabine (Vira-A)],94.6% and 101%,97,89.9,93.4,92.5,96.1,101,102
CCCCCCCCCCCCCCCC(=O)O[C@@H]1[C@@H](O)[C@@H](O)[C@@H]([C@H](NC(=O)[C@@H]2C[C@@H](CCC)CN2C)[C@H](C)Cl)O[C@@H]1SC [Clindamycin palmitate HCl],90.7% and 98.9%,94.8,103,108,101,105,93.6,101
COc1ccc(-n2nc(C(N)=O)c3c2C(=O)N(c2ccc(N4CCCCC4=O)cc2)CC3)cc1 [Apixaban],99.3% and 102%,103,97.9,112,107,105,98,96.7
O=c1c(-c2ccc(O)cc2)coc2cc(O[C@@H]3O[C@H](CO)[C@@H](O)[C@H](O)[C@H]3O)cc(O)c12 [Genistin (Genistoside)],95.5% and 108%,94.7,94.6,98,89,99.7,92.1,93.4

SMILES,cell viability ([1]; SRSF2 genotype: SRSF2 P95H/wt),cell viability ([1]; SRSF2 genotype: SRSF2 wt/wt) [%],cell viability ([2]; SRSF2 genotype: SRSF2 P95H/wt) [%],cell viability ([2]; SRSF2 genotype: SRSF2 wt/wt) [%],cell viability ([3]; SRSF2 genotype: SRSF2 P95H/wt) [%],cell viability ([3]; SRSF2 genotype: SRSF2 wt/wt) [%],cell viability ([4]; SRSF2 genotype: P95H/wt) [%],cell viability ([4]; SRSF2 genotype: wt/wt) [%]
CC[C@]1(O)C[C@H]2CN(CCc3c([nH]c4ccccc34)[C@@](C(=O)OC)(c3cc4c(cc3OC)N(C=O)[C@H]3[C@@](O)(C(=O)OC)[C@H](OC(C)=O)[C@]5(CC)C=CCN6CC[C@]43[C@@H]65)C2)C1 [Vincristine Sulfate],13.6% and 37%,35.8,6.92,9.68,0.94,1.22,5.06,9.32
Cc1cc(-c2nc(-c3ccc(OC(F)(F)F)cc3)no2)nn1Cc1ccnc(N2CCN(C3CC3)CC2)c1,61.8% and 46.9%,54.1,63,53.7,63.5,51.8,52.2,46.9
O=[N+]([O-])c1ccc2c(c1)S(=O)(=O)C=C2 [Stattic],8.02% and 0.43%,0.74,0.14,0.16,0.12,0.25,0.06,0.06
CN1CCN(Cc2ccc(NC(=O)Cc3ccc(Oc4cc(NC(=O)C5CC5)ncn4)cc3)cc2C(F)(F)F)CC1,30.9% and 36.5%,23.8,4.48,2.16,1.39,0.45,1,5.81
CC(C)N(CC[C@H](c1ccccc1)c1cc(CO)ccc1O)C(C)C,89.7% and 94%,98.4,88.3,90.7,93.3,97.9,93.5,90.9
CC1(C)CCC(C)(C)c2cc(NC(=O)c3ccc(C(=O)O)cc3)ccc21 [Tamibarotene],94.1% and 91.6%,90.8,93.1,99.2,88.8,98.3,37.4,61.5
NC1(Cc2ccc(Cl)cc2)CCN(c2ncnc3[nH]ccc23)CC1,55.4% and 60.1%,50.8,36.5,35.1,17.7,17,35.3,30.9
C[C@@]12CC[C@@H]3[C@@](CC[C@H]4[C@@]3(C)CCC[C@@]4(C)C(=O)O)(CC1=O)C2 [Iso-Steviol],100% and 92.9%,96.7,99.4,107,95,94.7,88.3,101
CCCCC(=O)O[C@H]1CC[C@H]2[C@@H]3CCc4cc(O)ccc4[C@H]3CC[C@]12C [Estradiol valerate],84.7% and 95.4%,94.2,84.7,69.3,69.9,69.2,45,30.4
CCCCc1nc(Cl)c(CO)n1Cc1ccc(-c2ccccc2-c2nnn[nH]2)cc1 [Losartan potassium],106% and 103%,104,103,114,104,104,102,106
O=c1c(N=Nc2nccs2)c(-c2ccccc2)[nH]n1-c1nc(-c2ccccc2)cs1,88.4% and 89.2%,88.4,94.2,106,92.9,95.9,103,105
COC1=C(OC)C(=O)C(CCCCCCCCCCO)=C(C)C1=O [Idebenone],78.7% and 86.7%,86.9,85.6,89.6,88,88.7,68.8,75.2
CCCCCCCCCCCCCCCCCCCCCC(=O)O [Behenic Acid],101% and 91.8%,103,97.7,112,104,108,91.8,102
CC(C)=CCC[C@](C)(O)[C@H]1CC[C@]2(C)[C@@H]1[C@H](O)C[C@@H]1[C@@]3(C)CC[C@H](O)C(C)(C)[C@@H]3[C@@H](O)C[C@]12C [(20S)-Protopanaxatriol],90.2% and 89.5%,101,96.1,105,106,106,107,101
C#Cc1cccc(Nc2ncnc3cc(OCCOC)c(OCCOC)cc23)c1 [Erlotinib(OSI-744)],83.5% and 94.5%,84.8,75.9,84.8,79,84.6,77.9,84.4
CCCCc1oc2ccccc2c1C(=O)c1cc(I)c(OCCN(CC)CC)c(I)c1 [Amiodarone HCl],70.3% and 74.5%,69.9,52.3,58.6,54.8,62.7,42.8,48.5
CCCCCCCCC(=O)O [Nonanoic acid],98.3% and 102%,102,108,106,98.4,102,107,97
COc1ccc(C(=O)C2CCN(CC(=O)N(Cc3nc4c(c(=O)[nH]3)COCC4)CC3CC3)CC2)cc1,110% and 104%,102,108,110,109,102,98.8,109
CC(C)Oc1ccc(-c2cnc3c(-c4ccnc5ccccc45)cnn3c2)cc1,86.4% and 88.6%,84.7,86.1,98,84.6,90.4,82.2,78.1
Nc1nc(NC2CC2)cc(-c2cccc(Cl)c2Cl)n1,26.5% and 36.8%,41.5,41.3,38,34.5,21.5,60.8,48.5
O=C(O)CCCc1c[nH]c2ccccc12 [3-Indolebutyric acid (IBA)],108% and 96.9%,96.9,100,107,93.2,101,97.2,106
